TDP1 block: blocks human tyrosyl-DNA phosphodiesterase 1; AID 485290; recombinant TDP1, AlphaScreen DNA substrate cleavage; Potency, µM (highest dose often 130 µM), without a hit: top-dose activity change, negative = inhibition, most hits filed as inhibitors; Q9NUW8; hit rate 0.28% among 350,000; further: potency means the concentration at half of the fitted maximal effect; nearly all actives have a fitted effect of over 40% in size
Target sequence (Q9NUW8 whole entry, looked up): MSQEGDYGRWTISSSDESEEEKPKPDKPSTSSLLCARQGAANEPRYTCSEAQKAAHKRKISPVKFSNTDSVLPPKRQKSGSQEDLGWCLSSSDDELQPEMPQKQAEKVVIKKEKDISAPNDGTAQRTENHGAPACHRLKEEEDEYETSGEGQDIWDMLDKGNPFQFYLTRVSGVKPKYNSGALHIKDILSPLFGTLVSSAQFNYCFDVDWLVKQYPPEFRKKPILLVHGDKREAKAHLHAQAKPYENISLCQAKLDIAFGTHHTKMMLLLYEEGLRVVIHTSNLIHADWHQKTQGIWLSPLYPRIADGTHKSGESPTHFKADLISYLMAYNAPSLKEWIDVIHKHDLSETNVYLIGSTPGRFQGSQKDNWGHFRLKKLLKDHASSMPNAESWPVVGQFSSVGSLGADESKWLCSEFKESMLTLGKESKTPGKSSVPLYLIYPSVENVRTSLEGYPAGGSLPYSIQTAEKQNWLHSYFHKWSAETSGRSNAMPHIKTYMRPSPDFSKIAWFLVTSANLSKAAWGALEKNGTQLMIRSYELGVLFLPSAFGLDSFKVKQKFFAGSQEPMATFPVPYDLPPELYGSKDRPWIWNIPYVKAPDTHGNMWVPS
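Enzyme-compound mixtures sat 15 min at room temperature, followed by a 5 min reaction with 15 nM final substrate and 10 min with AlphaScreen beads. Recombinant human Tdp1 was used at 1 nM final.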
IL-1B inflam inh: blocks inflammasome-driven IL-1 beta release; THP-1 LPS/ATP IL-1B secretion, AlphaLISA, 16 h; active compounds read low; activity change, % at 57.5 µM; hit rate 4.7% among 360,000; AID 743279; in the data active means activity change below about -50%; inconclusive means mostly about -30% to -49%
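THP-1 cells pretreated 1 hr with compounds (up to 57.5 uM final), then stimulated with LPS (250 ng/mL final) plus ATP (1.25 mM final); secreted IL-1B measured by AlphaLISA after 16 hr, decreased signal indicating inhibition.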
DT40 TDP1 no CPT: qHTS for Inhibitors of human tyrosyl-DNA phosphodiesterase 1 (TDP1): qHTS in cells in absence of CPT; DT40 Tdp1-/- hTDP1 cells, no CPT, ATP luminescence, 48 h; Potency, µM (titrated, usually from 46.2 µM), inactives show top-dose activity change, negative = growth inhibition, most hits filed as inhibitors; hit rate 15% among 420,000; AID 686978, 2013; further: potency means the concentration at half of the fitted maximal effect; nearly all actives have a fitted effect of over 55% in size
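DT40 Tdp1-/-;hTDP1 cells, no CPT (DMSO vehicle only), 400 cells/well; compounds pin-transferred; ≥48 hr, 37 °C; CellTiter-Glo 30 min RT dark, luminescence read.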
DT40 TDP1 CPT: growth inhibition of DT40 Tdp1-/-;hTDP1 cells with camptothecin (screen for TDP1 inhibitors) | chicken DT40 Tdp1-/-;hTDP1 cells + 20 nM CPT, ATP luminescence, 48 h | Potency, µM (series often up to 46.2 µM), inactives show at the highest dose activity change, negative = growth inhibition, usual class: inhibitors | hit rate 12% among 420,000 | AID 686979; further: potency means the concentration at half of the fitted maximal effect; nearly all actives have a fitted effect of over 55% in size
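Cell growth measured by CellTiter-Glo luminescence after a minimum 48 h, 37 C compound exposure with 20 nM CPT in Tdp1-knockout DT40 cells stably expressing hTDP1, seeded 400/well; qHTS titration format.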
Six1-Eya2 blk: Six1/Eya2 interaction inhibition. Q15475+O00167. activity change, % (no concentration beside the values). AlphaScreen GST-Six1/His-Eya2 binding, biochemical; active compounds read low. AID 651725. hit rate 0.56% among 360,000; in the data active means activity change below about -65%; inconclusive means mostly about -30% to -63%
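Compounds are tested against tagged Six1 and Eya2 proteins bridged by glutathione donor and nickel acceptor beads; after a one-hour incubation at 37 °C without light, AlphaScreen emission is recorded.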
CtBP-E1A blk: inhibitors of CtBP/E1A interaction; hit rate 0.49% among 340,000; activity change, % (test concentration not listed); AlphaScreen GST-E1A/His-CtBP binding, 1536-well; active compounds read low; in the data active means activity change below about -65%; inconclusive means mostly about -30% to -63%
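Protein mix (5X: 125 nM each GST-E1A, His-CtBP) was incubated with pinned compound 2 h at 37 deg C in dark, in 50 mM Tris pH 8.0 buffer with 300 mM NaCl. Glutathione donor and nickel acceptor beads followed; AlphaScreen signal read after 1 h.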
Numbers without * were called inactive; [ ] = dose if it differs, or a comment. Hits are enriched below; roughly 18% of the tested compounds scored in any of these assays. Unless noted, the call rests on the fitted dose curve; in most records, active means well fitted curve in the direction sought with a large enough effect; inconclusive means small, poorly fitted or top-dose-only effect, or another doubt; inactive means no such curve, though single readings can be large; an effect the other way counts as inactive or inconclusive. On the % scale 0 is the no-effect control and ±100 the full control effect.

For COc1ccc(-c2csc3nc(-c4ccc(F)cc4)oc(=O)c23)cc1OC the results were TDP1 block 0.0%, DT40 TDP1 no CPT 8.4% and DT40 TDP1 CPT inconclusive.
For COc1cc(/C=N/NC(=O)c2cc(-c3cccc(Br)c3)nc3ccccc23)cc(OC)c1O the results were IL-1B inflam inh 44.3, DT40 TDP1 no CPT inconclusive, DT40 TDP1 CPT 20.6µM*, Six1-Eya2 blk -14.0 and CtBP-E1A blk -8.3.
For COC(=O)c1c(C)[nH]c(C(=O)OC(C)C(=O)N2CCOCC2)c1C (configuration not stated) the results were TDP1 block 0.3%, IL-1B inflam inh 10.3, DT40 TDP1 no CPT -0.8%, DT40 TDP1 CPT 15.1%, Six1-Eya2 blk -3.6 and CtBP-E1A blk 2.4.
Screening CC(=O)c1cccc(-c2ccnc3c2CC(C(=O)NCc2ccccc2)O3)c1 (configuration not stated) returned IL-1B inflam inh 50.4, DT40 TDP1 no CPT 0.651µM*, DT40 TDP1 CPT 0.731µM*, Six1-Eya2 blk 11.6 and CtBP-E1A blk -13.0.
COc1ccc(-c2ccc(CN3C(C(C)C)C(=O)N(Cc4cn(Cc5ccco5)nn4)CCS3(=O)=O)cc2)cc1OC (configuration not stated) was read as IL-1B inflam inh 12.0, DT40 TDP1 no CPT inconclusive, DT40 TDP1 CPT inconclusive, Six1-Eya2 blk -4.6 and CtBP-E1A blk -17.7.
`COc1cc(/C=C/c2nc(C#N)c(N3CCC(C)CC3)o2)cc(OC)c1OC` gave TDP1 block 2.3%, DT40 TDP1 no CPT 7.31µM* and DT40 TDP1 CPT 10.3µM*.
`Cc1ccc(OCCCn2c(-c3ccc(Cl)cc3)nc3ccccc3c2=O)cc1C` gave DT40 TDP1 no CPT -12.5% and DT40 TDP1 CPT -4.5%.
O=C(COc1ccc(Cl)cc1)Nc1nnc2n1CCS2 was read as TDP1 block 6.6%, DT40 TDP1 no CPT -8.9% and DT40 TDP1 CPT -14.2%.
Screening CC1(C)CC(=O)CC2(C1)NCC(c1ccccc1)c1c2[nH]c2ccccc12 (configuration not stated) returned TDP1 block 0.0%, IL-1B inflam inh -68.5*, DT40 TDP1 no CPT inconclusive, DT40 TDP1 CPT inconclusive, Six1-Eya2 blk -5.1 and CtBP-E1A blk -3.5.
`CCC(C)(C)NC(=O)CSc1nc(Cc2ccccc2)nc2ccccc12` gave IL-1B inflam inh -64.2*, DT40 TDP1 no CPT inconclusive, DT40 TDP1 CPT inconclusive, Six1-Eya2 blk 4.6 and CtBP-E1A blk 10.7.
CC(C)(C)C1CCc2oc3ccc(NS(=O)(=O)c4ccc(C(=O)O)cc4)cc3c2C1 (configuration not stated) was read as TDP1 block -3.2%, DT40 TDP1 no CPT -10.0% and DT40 TDP1 CPT -1.7%.
For COC(=O)c1ccc2nc(C3CCCCC3)c(Cc3cccc(Cl)c3)n2c1 the results were IL-1B inflam inh 11.5, DT40 TDP1 no CPT 16.4µM*, DT40 TDP1 CPT inconclusive, Six1-Eya2 blk 1.7 and CtBP-E1A blk 4.6.
`COc1cccc(NC(=O)c2ccc(CNS(=O)(=O)c3ccc4c(c3)C(C)(C)C(=O)N4C)cc2)c1` gave TDP1 block 0.0%, DT40 TDP1 no CPT 23.1µM* and DT40 TDP1 CPT inconclusive.
Screening O=C(NCC1CC1)C1Cc2c(-c3ccc4c(c3)OCO4)ccnc2O1 (configuration not stated) returned IL-1B inflam inh 0.0, DT40 TDP1 no CPT 18.4µM*, DT40 TDP1 CPT inconclusive, Six1-Eya2 blk 0.6 and CtBP-E1A blk 1.3.
Screening Cc1cc(C)n(CCC(=O)N/N=C/c2ccccc2O)n1 returned TDP1 block -6.9%, IL-1B inflam inh 27.8, DT40 TDP1 no CPT 11.6µM*, DT40 TDP1 CPT 11.6µM*, Six1-Eya2 blk inconclusive and CtBP-E1A blk -0.1.
CC(=O)Nc1cc(-c2cccc(F)c2)cn2c(-c3ccc(S(C)(=O)=O)cc3)cnc12 was read as IL-1B inflam inh -52.4*, DT40 TDP1 no CPT 20.6µM*, DT40 TDP1 CPT inconclusive, Six1-Eya2 blk -7.0 and CtBP-E1A blk -4.6.
Cc1cc(C)n(Cc2ccc(Cl)cc2Cl)c(=O)c1S(=O)(=O)c1ccccc1 was read as TDP1 block 0.0%, IL-1B inflam inh 11.1, DT40 TDP1 no CPT 23.1µM*, DT40 TDP1 CPT inconclusive, Six1-Eya2 blk 2.3 and CtBP-E1A blk 3.9.
For CC(=O)Oc1ccc2c3c(c(=O)oc2c1C)CCCC3 the results were IL-1B inflam inh -2.5, DT40 TDP1 no CPT inconclusive, DT40 TDP1 CPT inconclusive, Six1-Eya2 blk -20.0 and CtBP-E1A blk -18.4.
Screening Cc1ccc(C)n1-c1cccc(NC(=O)c2ccccc2)c1 returned TDP1 block 0.0%, IL-1B inflam inh -29.8, DT40 TDP1 no CPT inconclusive, DT40 TDP1 CPT inconclusive, Six1-Eya2 blk 1.0 and CtBP-E1A blk -0.7.
Screening CCC(C)n1c(SCC(=O)N(CC)c2c(N)n(Cc3ccccc3)c(=O)[nH]c2=O)nc2ccccc2c1=O (configuration not stated) returned IL-1B inflam inh 0.0, DT40 TDP1 no CPT -13.2%, DT40 TDP1 CPT -25.7%, Six1-Eya2 blk 7.5 and CtBP-E1A blk -14.3.
c1ccc2c(-c3cnc4cccnn34)cncc2c1 was read as IL-1B inflam inh -19.1, DT40 TDP1 no CPT -28.1%, DT40 TDP1 CPT inconclusive, Six1-Eya2 blk 1.2 and CtBP-E1A blk 3.0.
`CCn1c(SCC(=O)NCCc2ccc(OC)c(OC)c2)nc2c([nH]c3ccccc32)c1=O` gave IL-1B inflam inh -17.7, DT40 TDP1 no CPT -22.8%, DT40 TDP1 CPT -9.9%, Six1-Eya2 blk -3.0 and CtBP-E1A blk -8.1.
Screening Cc1ccc(-c2cn(C[C@H]3CC[C@@H]([C@@H]4CC[C@H](Cn5cc(-c6ccc(C)cc6)nn5)O4)O3)nn2)cc1 returned IL-1B inflam inh 70.6, DT40 TDP1 no CPT -6.0%, DT40 TDP1 CPT -5.1%, Six1-Eya2 blk 0.0 and CtBP-E1A blk -0.3.
`CCc1cccc(C)c1Nc1c(-c2cccc(O)c2)nc2cnccn12` gave TDP1 block 5.9%, DT40 TDP1 no CPT inconclusive and DT40 TDP1 CPT inconclusive.
`Cc1[nH]nc(Nc2ccccc2)c1[N+](=O)[O-]` gave TDP1 block -1.5%, IL-1B inflam inh -17.9, DT40 TDP1 no CPT -12.4%, DT40 TDP1 CPT -3.7%, Six1-Eya2 blk 2.6 and CtBP-E1A blk -0.4.
Screening COCCCN1C(=O)C(=O)/C(=C(/O)c2ccc(S(=O)(=O)N3CCOCC3)cc2)C1c1ccc(Cl)cc1 (configuration not stated) returned TDP1 block 3.8%, IL-1B inflam inh 18.5, DT40 TDP1 no CPT 7.5%, DT40 TDP1 CPT 4.9% and Six1-Eya2 blk 8.5.
